In PubChem BioAssay AID1903 (Southern Research Specialized Biocontainment Screening …, 2009):
The campaign covered roughly 310,000 compounds. About 1,200 (0.39%) were called active. How the calls were made is not given here. Not all results are given here. Entries with a potency or affinity are not part of this list.

Target: Large T antigen (Simian virus 40) (UniProt P03070)
Assay: SV40 large T antigen inhibitors, biochemical (AID 1903)
Details: SV40 large T antigen ATPase/helicase inhibition assay; at 20 µM; active compounds read high

Sequence of Large T antigen (Simian virus 40) (P03070 whole entry, looked up): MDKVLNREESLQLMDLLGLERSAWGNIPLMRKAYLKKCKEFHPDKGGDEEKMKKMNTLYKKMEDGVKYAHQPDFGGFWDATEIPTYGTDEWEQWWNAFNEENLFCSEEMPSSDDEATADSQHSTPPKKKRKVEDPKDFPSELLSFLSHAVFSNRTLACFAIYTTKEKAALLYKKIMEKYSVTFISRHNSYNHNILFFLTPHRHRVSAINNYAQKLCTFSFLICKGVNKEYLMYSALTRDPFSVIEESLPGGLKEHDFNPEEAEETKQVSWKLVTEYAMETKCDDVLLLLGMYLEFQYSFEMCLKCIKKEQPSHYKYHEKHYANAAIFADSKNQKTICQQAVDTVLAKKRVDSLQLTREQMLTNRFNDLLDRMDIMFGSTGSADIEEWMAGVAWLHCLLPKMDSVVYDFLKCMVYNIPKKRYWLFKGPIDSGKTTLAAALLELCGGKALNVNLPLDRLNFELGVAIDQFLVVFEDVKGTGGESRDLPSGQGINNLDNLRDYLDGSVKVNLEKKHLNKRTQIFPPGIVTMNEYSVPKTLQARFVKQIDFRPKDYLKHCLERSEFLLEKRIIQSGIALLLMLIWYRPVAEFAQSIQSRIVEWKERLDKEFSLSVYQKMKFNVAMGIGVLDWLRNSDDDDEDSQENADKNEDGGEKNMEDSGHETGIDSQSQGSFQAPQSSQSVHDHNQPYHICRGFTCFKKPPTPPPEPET

inhibition, inactive:
C/C(=C\c1ccccc1)C(=O)Nc1nc2ccc([N+](=O)[O-])cc2s1 8.41%
CC(/C=N/n1c(-c2cccnc2)n[nH]c1=S)=C\c1ccco1 31.8%
S=c1[nH]nc(-c2n[nH]c3c2CCC3)n1/N=C/C=C/c1ccccc1 20.8%
S=c1[nH]nc(-c2ccncc2)n1/N=C/c1cccc(Cl)c1 29.1%
CC(=C/c1ccccc1)/C=N/n1c(-c2ccncc2)n[nH]c1=S 19%
Clc1ccccc1CN1CCN(/N=C/C=C/c2ccco2)CC1 15.9%
Cc1ccc(/C=N/n2c(C)nnc2C)cc1 19.4%
Cc1cccc(/C=N/n2c(C)nnc2C)c1 10.3%
S=c1[nH]nc(-c2ccco2)n1/N=C/c1ccc(Cl)cc1 31%
COC(=O)c1cn(NC(=O)CC2CCCCC2)c(=O)c2ccccc12 1.58%
O=c1[nH]cnc2onc(-c3ccc(F)cc3)c12 34%
O=[N+]([O-])c1cccc2nc(-c3ccccc3)c(-c3ccccc3)nc12 1.39%
CCCCOc1ccc(C(=O)NCc2ccccn2)cc1 -4.84%
COc1ccc(C(=O)NC(=S)NC(C)c2ccccc2)cc1 (stereo not given) 5.22%
Cc1ccc(C)c(N2CCN(CCCNC(=O)CCn3c(=O)c4cccn4c4cccnc43)CC2)c1 15.1%
Cc1cc(C(C)(C)C)ccc1OCC(=O)N/N=C\c1c(C)n(C)n(-c2ccccc2)c1=O -3.36%
COc1ccc(CN2CCC(n3nccc3NC(=O)CCOc3ccccc3)CC2)cc1C 5.92%
O=C(NCc1ccco1)c1csc2c1CCCCC2 1.56%
Cc1cc(C)cc(CSCC(=O)N/N=C/c2ccc(OCC(=O)NCc3ccco3)cc2)c1 10.9%
CC(/C=N/n1c(-c2ccco2)n[nH]c1=S)=C\c1ccco1 28.2%
CC(/C=N/n1c(-c2ccccc2)n[nH]c1=S)=C\c1ccco1 33.1%
CC(/C=N/n1c(-c2ccc(C)cc2)n[nH]c1=S)=C\c1ccco1 19.5%
Cc1ccsc1/C=N/n1c(-c2ccncc2)n[nH]c1=S 25.6%
CC(/C=N/n1c(-c2ccc(Cl)cc2)n[nH]c1=S)=C\c1ccco1 22.6%
Cc1ccsc1/C=N/n1c(-c2ccccc2)n[nH]c1=S 18.6%
CCOc1ccccc1NC(=S)NCCc1ccc(F)cc1 2.66%
O=C(CS(=O)(=O)c1ccc(F)cc1)Nc1nnc(-c2cccs2)o1 28.3%
COc1ccc(OC(=O)COc2ccc(Cl)cc2)cc1 21.7%
Cc1cccc(NC(=S)N2CCN(c3ccccn3)CC2)c1 7.16%
COC(=O)C1=NNC2(C)C(=O)N(c3ccc(C)cc3)C(=O)C12 (stereo not given) 1.54%
Cc1cc(C(C)C)n2c(nc3ccccc32)c1C#N 3.46%
CCc1c(C)c(C#N)c2nc3ccccc3n2c1Cl -5.75%
CCc1ccc(N(C(=O)CNC(=O)c2ccco2)C(C(=O)NC2CCCC2)c2cccnc2)cc1 (stereo not given) 12.2%
COc1ccc(/C=C2/SC(=S)N(CCCC(=O)Nc3ccc(O)cc3)C2=O)cc1 5.12%
O=C1ON=C(c2ccccc2)/C1=C/c1ccccc1 48.5%
COc1ccc(/C=C2\C(=O)ON=C2c2ccccc2)cc1 72.8%
O=C1ON=C(c2ccc(Cl)cc2)/C1=C/c1ccc(O)cc1 34.8%
O=C1ON=C(c2ccccc2)/C1=C/c1ccco1 36.5%
COc1cc(/C=C2\C(=O)ON=C2c2ccccc2)cc(OC)c1OC 9.78%
O=C1ON=C(c2ccccc2)/C1=C/c1cccnc1 1.23%
O=C1ON=C(c2ccccc2)/C1=C/c1ccc(O)cc1 48%
COc1cc(/C=C2\C(=O)ON=C2c2ccccc2)cc(Cl)c1O 32.2%
CCc1ccc(C(=O)OCC(=O)NCCNC(=O)COC(=O)c2ccc(CC)cc2)cc1 4.49%
CCC(C)[C@H](N)c1cn([C@@H](Cc2ccc(O)cc2)C(=O)N2CCNCC2)nn1 (stereo not given in full) 3.28%
NC(=O)C1CCN(C(=O)Cc2ccc([N+](=O)[O-])cc2)CC1 21.5%
O=C(Nc1cc(F)ccc1F)C1CCN(S(=O)(=O)c2cccc3nonc23)CC1 9.1%
CCCS(=O)(=O)c1c(S(=O)(=O)CCC)c2ccc(C(N)=O)cn2c1C(=O)c1ccc(F)cc1 24%
COCC(C)NC(C(=O)Nc1ccc(Cl)c([N+](=O)[O-])c1)c1ccccc1 (stereo not given) 0.39%
CC1(C)CC(C(=O)NCCC(c2ccccc2)c2ccco2)CCO1 (stereo not given) 3.84%
CC(=O)Nc1nonc1-c1nc2ccccc2n1CCC(C)C -3.72%
CCCCOc1cccc(C(=O)N(Cc2ccccc2)C2CCS(=O)(=O)C2)c1 (stereo not given) -0.72%
CC1CCN(C(=O)N[C@@H](Cc2ccccc2)C(=O)O)CC1 0.13%
O=C1C2C3CCC(O3)C2C(=O)N1c1cccc(O)c1 (stereo not given) -1.61%
COc1cccc(C(=O)Nc2nnc(-c3ccccc3)s2)c1OC 13.1%
O=C(Nc1ccncc1)C1CC(=O)N(c2ccc(F)cc2)C1 (stereo not given) 12.3%
COC(=O)C1=C(C(=O)OC)[C@@H]2N(C)c3ccc(OC)cc3[C@@]23C[C@@H](C(=O)OC)N(C(=O)c2ccco2)C3=N1 27.8%
COc1ccc(/C=C2\C(=O)ON=C2c2ccccc2)cc1OC 53.9%
COc1ccc(/C=C2/C(=O)ON=C2c2ccccc2)cc1OC 12.2%
Cc1ccc(C)c(NC(=S)NC(NC(=O)Cc2ccccc2)C(Cl)(Cl)Cl)c1 (stereo not given) 5.58%
CC1CC(C)CN(CCCNC(=O)C2CCN(c3nnc(-n4cccc4)s3)CC2)C1 (stereo not given) 7.41%
CCOc1ccc(CCNC(=O)C2CCN(c3nnc(-n4cccc4)s3)CC2)cc1 7.09%
CC1CCCCN1CCCNC(=O)C1CCN(c2nnc(-n3cccc3)s2)CC1 (stereo not given) 6.84%
Cc1ccc(C)n1-c1nnc(N2CCC(C(=O)NCCCN3CC(C)CC(C)C3)CC2)s1 (stereo not given) -2.68%
CCC1CCCCN1CCCNC(=O)C1CCN(c2nnc(-n3cccc3)s2)CC1 (stereo not given) 8.7%
CCN1CCN(CCCNC(=O)C2CCN(c3nnc(-n4cccc4)s3)CC2)CC1 12.4%
O=C(NC1CC(=O)N(c2ccc3c(c2)OCCO3)C1)N1CCCCC1 (stereo not given) 11.8%
CCN(CC)S(=O)(=O)c1ccc(S(=O)(=O)N2CCN(CCC#N)CC2)cc1 2.53%
CCCc1nc2ccc(NC(C)=O)cc2c(=O)n1Cc1ccccc1Cl 19.8%
CC1CCCCC1NC(=O)/C(C#N)=C/c1ccc(F)c(F)c1 (stereo not given) -0.71%
CC(=O)N1N=C(c2ccc(NS(C)(=O)=O)cc2)CC1c1ccc2nccnc2c1 (stereo not given) 8.1%
O=C(O)C1CC=CCC1C(=O)NC1CCCCC1 (stereo not given) 20.5%
CCn1ncc([N+](=O)[O-])c1C(=O)n1nc(C)cc1C 18.1%
Cn1cnc([N+](=O)[O-])c1Sc1nnc(-c2cccnc2)n1C 7.52%
Cc1onc(-c2ccccc2Cl)c1C(=O)OCC(=O)Nc1cccc(S(=O)(=O)N2CCOCC2)c1 4.68%
COc1ccc(/C=N/NC(=O)CC(=O)N/N=C/c2ccc(OC)cc2)cc1 -38%
O=C(C[n+]1ccccc1)N/N=C/c1ccc(F)cc1 8.34%
O=C(CC(=O)N/N=C/c1ccc(F)cc1)N/N=C/c1ccc(F)cc1 10.6%
C/C(=N\NC(=O)c1csc2ccccc12)c1ccc(O)cc1 26.5%
COc1ccc(/C=N/NC(=O)CCn2cnc3ccccc32)cc1 2.3%
O=C(N/N=C/c1cccc(O)c1)c1csc2ccccc12 9.57%
O=C(CCn1cnc2ccccc21)N/N=C/c1ccccc1O 14.7%
CN(C)c1ccc(/C=N/NC(=O)C[n+]2ccccc2)cc1 17.6%
CC(C)Cn1cc(C(=O)N2CCN(c3ccccn3)CC2)c2c3ccccc3n(C)c2c1=O 1.5%
COc1nc(NC(=O)c2ccc(F)cc2)nc(OC)c1-c1ccccc1 6.25%
COc1ccc(-c2csc(NC(=O)CN3C(=O)NC4(CCCC4)C3=O)n2)cc1OC 23.8%
CCCOc1ccc(-c2nc(C#N)c(NCC3CCCO3)o2)cc1 (stereo not given) 3.05%
O=C(CSc1nc2ccccc2s1)NCCCN1CCOCC1 -10.3%
COc1ccc(CCC(=O)NC2=NCCS2)cc1OC 13.6%
O=C(Nc1ccc2c(c1)OCCO2)c1ccco1 30.4%
CCOC(=O)CSc1nc2sc3c(c2c(=O)n1C1CCCCC1)CCN(C)C3 24.2%
CCC(NC(=O)c1cc(COc2ccc(Cl)cc2OC)on1)c1ccncc1 (stereo not given) 7.95%
CCn1c(CC(=O)Nc2ccc(C)c(Cl)c2)nnc1SCc1ccc(Cl)c(Cl)c1 2.82%
CC(C)C1Nc2c(O)cc(Cl)c([N+](=O)[O-])c2C2C=CCC21 (stereo not given) 21.4%
O=[N+]([O-])c1ccc(Cl)c2c1C1C=CCC1C(c1ccccn1)N2 (stereo not given) 21.7%
Cc1ccc(CNC(=O)CCC2CCCN(C(=O)c3ccc4c(c3)OCO4)C2)o1 (stereo not given) 12.7%
